# Measurements as given in the supplement of paper PMC12350171.
# Counter-ions that a name gives are not always drawn. Values without a mark were called inactive.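 The calls were made as follows: active = AUC significantly below DMSO controls by Student t-fit with adjusted P under 0.01; inactive = not significantly reduced.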
# System: Yersinia pseudotuberculosis
# Experiment: growth AUC normalised to DMSO control (fraction of control); higher = less growth inhibition, active = hit call of the paper
# Conditions: 20 µM
# How it was run: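 Pathogens were passaged twice under anaerobic conditions, then inoculated into pre-reduced mGAM plates at a starting OD578 of 0.01, with compound at 20 μM and 1% DMSO, and sealed with breathable membranes. For Haemophilus parainfluenzae, the medium was supplemented with hemin and NAD. OD578 was read every hour for 24 h in three biological replicates. Growth-curve AUC was calculated by the trapezoidal rule up to the exponential-to-stationary transition and normalised to DMSO controls on the same plate.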
row,Compound,growth AUC normalised to DMSO control
1,O=C(NCC(O)CO)c1c(I)c(C(=O)NCC(O)CO)c(I)c(N(CCO)C(=O)CO)c1I (stereo not given) [Ioversol],1.03
2,CC(CN(C)C)CN1c2ccccc2Sc2ccccc21 (stereo not given) [Trimeprazine tartrate],0.999
3,CCCCC[C@H](O)/C=C/[C@H]1[C@H](O)CC(=O)[C@@H]1CCCCCCC(=O)O [Alprostadil],0.999
4,CCCCOC(=O)c1ccc(O)cc1 [Butylparaben],0.962
5,CN1CCCN=C1/C=C/c1cccc(O)c1 [Oxantel pamoate],1.02
6,Cc1ccc(S(=O)(=O)NC(=O)NN2CC3CCCC3C2)cc1 (stereo not given) [Gliclazide],0.987
7,CC1CNc2c(cccc2S(=O)(=O)N[C@@H](CCCNC(=N)N)C(=O)N2CC[C@@H](C)C[C@@H]2C(=O)O)C1 (stereo not given in full) [Argatroban],1.02
8,CCCCC1C(=O)N(c2ccccc2)N(c2ccc(O)cc2)C1=O (stereo not given) [Oxyphenbutazone],1
9,COc1c(N2C[C@@H]3CCCN[C@@H]3C2)c(F)cc2c(=O)c(C(=O)O)cn(C3CC3)c12 [Moxifloxacin],0.0337 (active)
10,CN(Cc1ccc(C(C)(C)C)cc1)Cc1cccc2ccccc12 [Butenafine hydrochloride],0.99
11,CC(=O)OCC(=O)[C@@]12N=C(C)O[C@@H]1C[C@H]1[C@@H]3CCC4=CC(=O)C=C[C@]4(C)[C@H]3[C@@H](O)C[C@@]12C [Deflazacort],0.999
12,CN1CCN(C2=Nc3ccccc3Oc3ccc(Cl)cc32)CC1 [Loxapine succinate],1.01
13,CC(C)(C)NCC(O)COc1cccc2c1CCC(=O)N2 (stereo not given) [Carteolol hydrochloride],1
14,O=C(CCCCCCC(=O)Nc1ccccc1)NO [Vorinostat],1.03
15,O=C1CN(/N=C/c2ccc([N+](=O)[O-])o2)C(=O)N1 [Nitrofurantoin],0.999
16,N=C(N)NCC1COC2(CCCCC2)O1 (stereo not given) [Guanadrel sulfate],0.985
17,CC(=O)Nc1ccc(OCC(O)CNC(C)C)cc1 (stereo not given) [Practolol],1.01
18,C[C@H](O)C(=O)Nc1c(I)c(C(=O)NC(CO)CO)c(I)c(C(=O)NC(CO)CO)c1I [Iopamidol],1.03
19,Cc1ncc(CO)c(CO)c1O [Pyridoxine hydrochloride],1
20,CC1=C(CC(=O)O)c2cc(F)ccc2/C1=C\c1ccc([S+](C)[O-])cc1 (stereo not given) [Sulindac],1.03

row,Compound,growth AUC normalised to DMSO control
1,CC(C)CC(=O)N[C@H](C(=O)N[C@H](C(=O)N[C@@H](CC(C)C)[C@@H](O)CC(=O)N[C@@H](C)C(=O)N[C@@H](CC(C)C)[C@@H](O)CC(=O)O)C(C)C)C(C)C [Pepstatin A],1
2,CC(COc1ccccc1)N(CCCl)Cc1ccccc1 (stereo not given) [Phenoxybenzamine hydrochloride],1.03
3,CCN[C@H]1CN(CCCOC)S(=O)(=O)c2sc(S(N)(=O)=O)cc21 [Brinzolamide],0.989
4,CCCCOc1cc(C(=O)OCCN(CC)CC)ccc1N [Benoxinate hydrochloride],0.992
5,CNCC[C@@H](Oc1ccccc1C)c1ccccc1 [Tomoxetine hydrochloride],1
6,Cc1cc(=O)n(-c2ccccc2)n1C [Antipyrine],1
7,OC(Cn1cncn1)(Cn1cncn1)c1ccc(F)cc1F [Fluconazole],1.01
8,O=C1O[C@H]([C@@H](O)CO)C(O)=C1O [Ascorbic acid],0.989
9,"c1ccc(CNc2ncnc3nc[nH]c23)cc1 [Aminopurine, 6-benzyl]",1.01
10,CC(CCc1ccccc1)NCC(O)c1ccc(O)c(C(N)=O)c1 (stereo not given) [Labetalol hydrochloride],0.988
11,OCCN(CCO)c1nc(N2CCCCC2)c2nc(N(CCO)CCO)nc(N3CCCCC3)c2n1 [Dipyridamole],1
12,CCCCCCCCNC(C)C(O)c1ccc(SC(C)C)cc1 (stereo not given) [Suloctidil],0.937
13,CCCCCCC[N+](CC)(CC)CCCCc1ccc(Cl)cc1 [Clofilium tosylate],1.02
14,C=CC[N@@+]12CC[C@@]34c5ccccc5N5/C=C6/[C@H]7C[C@H]8[C@@]9(CC[N@@+]8(CC=C)C/C7=C/CO)c7ccccc7N(/C=C(/[C@@H](C[C@@H]31)/C(=C\CO)C2)[C@H]54)[C@@H]69 [Alcuronium chloride],1.03
15,CCc1ccc(CCOc2ccc(CC3SC(=O)NC3=O)cc2)nc1 (stereo not given) [Pioglitazone],0.922
16,CC1CC(OC(=O)c2ccccc2O)CC(C)(C)C1 (stereo not given) [Homosalate],1.01
17,CC(C)N1CCN(c2ccc(OCC3COC(Cn4cncn4)(c4ccc(Cl)cc4Cl)O3)cc2)CC1 (stereo not given) [Terconazole],0.989
18,O=C(Nc1ccc([N+](=O)[O-])cc1Cl)c1cc(Cl)ccc1O [Niclosamide],0.843 (active)
19,CCN1C(=O)NC(c2ccccc2)C1=O (stereo not given) [Ethotoin],0.992
20,COc1cc(Cc2cnc(N)nc2N)cc(OC)c1OC [Trimethoprim],0.157 (active)
